FBPA Giardia inh: qHTS Assay for Inhibitors of Fructose-1,6-bisphosphate Aldolase from Giardia Lamblia | purified Giardia FBPA | 290,000 compounds, 0.71% hits | AID 2451, 2010 | A8B2U2 | Potency, µM (titrated, usually from 59.6 µM), usual class: inhibitors; also: nearly all actives have a fitted effect of over 55% in size
Target sequence (A8B2U2 whole entry, looked up): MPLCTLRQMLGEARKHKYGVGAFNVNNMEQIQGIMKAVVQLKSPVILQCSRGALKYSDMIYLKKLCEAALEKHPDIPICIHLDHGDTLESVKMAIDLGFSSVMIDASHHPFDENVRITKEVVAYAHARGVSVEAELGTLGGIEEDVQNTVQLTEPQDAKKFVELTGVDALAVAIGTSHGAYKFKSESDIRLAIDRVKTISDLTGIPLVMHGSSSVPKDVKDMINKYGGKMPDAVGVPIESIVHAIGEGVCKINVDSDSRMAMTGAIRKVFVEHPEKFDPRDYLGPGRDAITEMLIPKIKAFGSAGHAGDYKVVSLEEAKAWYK
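Giardia FBPA (40 nM reagent) was preincubated 10 min at RT with compound (up to 57.5 uM final), then substrate plus GAPDH/TPI/NAD/arsenate coupling system with diaphorase/resazurin was added; resorufin fluorescence (525/598 nm) was read after 20 min.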
Tb PYK inh: qHTS of Trypanosoma Brucei Inhibitors. TbPYK enzyme, Kinase-Glo Plus ATP luminescence, 45 min. Potency, µM (titrated, usually from 76.8 µM), usual class: inhibitors. 410,000 compounds, 0.12% hits; also: nearly all actives have a fitted effect of over 50% in size
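ADP (130 uM final) triggers the TbPYK reaction after compound addition; incubation is 45 min at room temperature. Kinase-Glo Plus is then added and luminescence imaged. Normalized data are fitted to concentration-effect curves.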
RE007 growth inh: qHTS Assay for Inhibitors of the HIV-1 protein Vpr | 360,000 compounds, 0.21% hits | S. pombe RE007 Vpr strain, BacTiter-Glo ATP luminescence, 24 h | Potency, µM (titrated, usually from 92.2 µM), usual class: inhibitors; active = well fitted falling curve with a large enough effect; inconclusive = small, poorly fitted or top-dose-only effect; inactive = no such curve, though single readings can be large or run the other way; also: nearly all actives have a fitted effect of over 50% in size
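Fission yeast RE007 carrying one integrated HIV-1 vpr copy, seeded at OD 0.01 in PMG+AL medium with 23 nL pinned compound. Grown 24 h at 30 degrees; viability read by BacTiter-Glo luminescence after 5 min.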
LmPK inhibitor: qHTS Assay for Inhibitors of Leishmania Mexicana Pyruvate Kinase (LmPK); purified LmPK, Kinase-Glo ATP luminescence, 1 h; 290,000 compounds, 0.37% hits; Q27686; Potency, µM (doses to about 57.5 µM), actives largely listed as inhibitors
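Screened at intermediate enzyme activity to detect both inhibitors and activators: LmPK at 0.1 nM, with a 0.5 nM enzyme column as activation reference. PEP 0.5 mM, ADP 0.1 mM; ATP detected by luminescence after 1 h.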
Shiga inhibitor: A qHTS for Small Molecule Inhibitors of Shiga Toxin; Vero cells, Shiga toxin protein synthesis inhibition reporter; inhibition, % at 38.7 µM; 290,000 compounds, 9.2% hits; AID 2315, 2010; in the data active = inhibition mostly above about 28%, no sharp cut-off; inactive = mostly below about 43%
Cycloheximide cs: Cycloheximide Counterscreen for Small Molecule Inhibitors of Shiga Toxin | cell reporter, cycloheximide protein synthesis inhibition counterscreen | max response, % | 300,000 compounds, 12% hits | AID 2314, 2010; in the data active = max response mostly above about 13%, no sharp cut-off; inactive = mostly below about 14%; also: read at 38.3 µM for the half of the compounds with a filed dose
Numbers stand for hits; i = inactive; ? = inconclusive; nt = not tested or not shown; + = active, no number; [ ] = dose if it differs, or a comment. The sample as a whole holds a higher share of hits than the screen did. Unless noted, calls follow the shape of the dose curve; as a rule, active = well fitted curve in the direction sought with a large enough effect; inconclusive = small, poorly fitted or top-dose-only effect, or another doubt; inactive = no such curve, though single readings can be large; an effect the other way counts as inactive or inconclusive.

SMILES	FBPA Giardia inh	Tb PYK inh	RE007 growth inh	LmPK inhibitor	Shiga inhibitor	Cycloheximide cs
Cc1cccc(C)c1OC(=O)CSc1nnc(CNC(=O)c2ccccc2)o1	nt	i	nt	nt	nt	nt
CN1C(=O)C2(c3ccccc31)N(C)CC(c1ccccn1)C21SC(=S)N(Cc2ccco2)C1=O (stereo unspecified)	i	i	i	i	i	32
CC(C)OCCCNc1ncnc2c1[nH]c1ccccc12	i	i	i	i	i	16
CCOc1ccc(OCC)c(NC(=O)c2cc(S(=O)(=O)N3CCCC3)cn2C)c1	nt	i	nt	nt	nt	nt
COc1ccccc1CNC(=O)CCC1N=C2c3ccccc3N=C(SCC(=O)NCCc3ccc(OC)c(OC)c3)N2C1=O (stereo unspecified)	nt	i	nt	nt	nt	nt
COc1ccccc1-c1ccc2ncnc(N(C)C)c2c1	i	nt	nt	nt	nt	nt
CC(C)Cn1c(=O)c2ccccc2n2c(CCC(=O)N3CCN(c4ccccc4F)CC3)nnc12	nt	i	nt	nt	nt	nt
COc1ccc(/C=N/Nc2nc(NCc3ccco3)nc(Nc3ccc(OC)cc3)n2)cc1	i	i	i	i	i	i
COc1ccc(C)cc1NC(=O)Nc1ccc2c(c1)CCC2	nt	i	i	i	i	24
O=C(Nc1ccccc1)c1cc2ccccc2o1	i	i	?	14µM	45	i
COc1ccc(NC(=O)c2oc3ccccc3c2NC(=O)c2cccc(F)c2)c(OC)c1	nt	i	nt	nt	nt	nt
Nc1[nH]c(N=NC(=O)c2ccc(Cl)cc2)c2ccccc12	i	i	i	i	95.1	32.3
CCOc1ccc(NC(=O)Cc2ccc(-n3c(C)nc4cccnc43)cc2)cc1	nt	i[15.4 µM]	nt	nt	nt	nt
CC1CCCCN1CCCNC(=O)c1cc(Sc2cccc(Cl)c2)nc2ccccc12 (stereo unspecified)	nt	i	nt	nt	nt	nt
Cc1cc(Oc2ccc(Cl)cc2)nc(-c2ccccc2O)n1	i	i	i	i	i	i
CCc1ccc(NC(=O)Nc2cccc(OC)c2)cc1	i	i	i	i	105.2	25.9
CSc1ccccc1NC(=O)CO/N=C(\C)c1cc2ccccc2o1	i	i	i	i	i	18
CC(C)(C)c1cc(C(=O)NNc2cc(C(F)(F)F)ccc2Cl)n(Cc2ccccc2)n1	i	i	i	i	43	28
O=S(=O)(Nc1nc2c(s1)CCCC2)c1ccc(Br)cc1	i	i	i	i	i	i
Cc1noc(C(=O)Nc2cccnc2)c1Cl	i	i	i	i	i	i
CCOc1ccc(C(C(=O)NC2CCCC2)N(Cc2ccccc2)C(=O)c2nsc(Cl)c2Cl)cc1 (stereo unspecified)	i	i	i	i	i	15
Cc1cc(NCCN)nc2ccccc12	i	i	i	i	i	i
Cc1ccc(C(=O)NC(=S)NCc2ccccc2)cc1	i	i	?	i	i	16
CCc1ccc(NC(=O)C2CCCN2S(=O)(=O)c2ccc3c(c2)CCCC(=O)N3)cc1 (stereo unspecified)	nt	i	nt	nt	nt	nt
COc1ccccc1NC(=O)c1ccc2snnc2c1	i	i	i	i	41.6	i
SMILES	FBPA Giardia inh	Tb PYK inh	RE007 growth inh	LmPK inhibitor	Shiga inhibitor	Cycloheximide cs
Cn1cnnc1SCC(=O)Nc1ccc2nc(SCc3ccccc3Cl)sc2c1	i	i	i	i	+	19
CCOC(=O)c1[nH]c2ccc(OC)cc2c1NC(=S)N1CCN(c2ccc(F)cc2)CC1	i	i	i	i	i	i
CCCOc1cccc(C2c3c(oc4ccc(F)cc4c3=O)C(=O)N2CCCN2CCOCC2)c1 (stereo unspecified)	nt	i	nt	nt	nt	nt
COc1ccc2c(c1)CCc1c(C(=O)NCCc3ccc(OC)c(OC)c3)noc1-2	i	i	i	i	i	i
Cc1ccc(S(=O)(=O)N(C)c2cccc3cccnc23)cc1	i	nt	nt	nt	i	i
Cn1ccnc1SCC(=O)Nc1cccc(O)c1	i	i	i	i	i	21
Cc1cc(C(=O)Nc2cc(C(F)(F)F)ccc2N2CCOCC2)no1	nt	i	i	i	i	i
COc1ccc(/C=N/NC(=O)c2ccn[nH]2)cc1Cn1nc(C)c([N+](=O)[O-])c1C	i	i	i	i	68.6	22.9
CCOc1cc(/C=C2\N=C3CCCCCN3C2=O)ccc1O	i	i	i	i	97	36
COc1cccc(NC(=O)Nc2ccc(Br)cn2)c1	i	i	i	i	78.2	25.8
CC(=O)c1cnc(Nc2ccc(C)cc2)s1	i	i	i	i	45	30
O=C(COC(=O)c1ccccc1O)NCCC1=CCCCC1	i	i	i	i	90	47
O=C(OCc1nnc(-c2ccccc2)o1)c1ccc2ccccc2n1	i	i	i	i	26	12
CCCCCCCCCCCCCCCCOC[C@H](COP(=O)([O-])OCC[N+](C)(C)C)OC(=O)NC	i	nt	nt	nt	nt	nt
COC(=O)N1CCC[C@@]2(CCN(C(=O)Nc3ccc(OC)cc3)C2)C1	i	i	nt	nt	nt	nt
CC(C)c1nnc(NC(=O)COc2ccccc2[N+](=O)[O-])s1	i	i	i	i	96.4	19.6
Cc1ccc(Nc2nc(N)nc(CSCCO)n2)cc1	i	i	i	i	60	31
COc1ccc(Cl)cc1NC(=O)c1ccc2c(c1)CCCN2S(C)(=O)=O	nt	i	nt	nt	nt	nt
CSCC[C@@H]1NC(=O)[C@@H](NC(=O)[C@H](CCCNC(=N)N)NC(=O)[C@H](CC(C)C)NC(=O)[C@H](CCSC)NC(=O)[C@H](CC(=O)O)NC(=O)[C@H](Cc2ccccc2)NC(=O)[C@@H](N)CC(=O)O)CSSC[C@@H](C(=O)N[C@@H](Cc2c[nH]c3ccccc23)C(=O)N[C@@H](CCC(N)=O)C(=O)N[C@@H](Cc2ccc(O)cc2)C(=O)O)NC(=O)[C@@H]2CCCN2C(=O)[C@H](CCCNC(=N)N)NC(=O)[C@H](Cc2ccccc2)NC(=O)[C@H](C(C)C)NC(=O)[C@H](CCCNC(=N)N)NC(=O)CNC(=O)[C@H](CC(C)C)NC1=O	i	nt	nt	nt	i	i
Cc1csc2nc(-c3cccc(NC(=O)c4ccc(S(N)(=O)=O)cc4)c3)cn12	nt	i	nt	nt	nt	nt
O=C(CN(C(=O)c1nsc(Cl)c1Cl)c1ccc(F)cc1)NC1CCCC1	i	i	i	i	i	i
CCn1cc(C(=O)OCC(=O)Nc2cc(Cl)ccc2OC)c(=O)c2ccc(C)nc21	nt	i	nt	nt	nt	nt
O=C(NC(=S)NCC1CCCO1)c1ccco1 (stereo unspecified)	i	i	i	i	i	i
Cc1cc(C)c(NC(=O)C2CCN(c3nn4c(=O)cc(C)nc4s3)CC2)c(C)c1	nt	i	nt	nt	nt	nt
NS(=O)(=O)c1ccc(NC(=O)CN2CCN(c3ccc(F)cc3)CC2)cc1	nt	i	nt	nt	nt	nt
SMILES	FBPA Giardia inh	Tb PYK inh	RE007 growth inh	LmPK inhibitor	Shiga inhibitor	Cycloheximide cs
CCCCOc1ccc(C(=O)N/C(=C/C=C/c2ccccc2)C(=O)NC)cc1	i	i	i	i	i	10
FC(F)(F)c1cccc(N2CCN(Cc3nnc(-c4ccc5c(c4)OCO5)o3)CC2)c1	nt	i	nt	nt	nt	nt
O=C(Nc1ccc2c(c1)OCCO2)c1c(F)cccc1F	i	i	i	i	74.1	41.1
O=C(OCc1cnc(Cl)s1)c1c(F)cccc1F	i	i	i	i	i	i
O=C(c1ccccc1)N1CCCCC(Sc2nnc3ccccn23)C1=O (stereo unspecified)	i	i	i	i	i	i
Cc1[nH]n(-c2ccccc2)c(=O)c1/C=N/N(C)c1ccccc1	i	i	i	i	45	i
CCCc1ccc(OCc2nc(-c3ccc(NC(=O)c4ccco4)cc3)no2)cc1	i	i	i	i	i	47
